Results on two compounds are retold here after PubChem BioAssay AID2283186 (EPA ToxCast).

Activity calls are given as the source filed them. How the source made its calls: active means hit-call score of the fitted dose curve at least 0.9, where 1 is the maximum; inactive means score below 0.9.

human p21 Activated Kinase 2 (PAK2), PAK2 (gene 5062), sequence (Q13177 whole entry, looked up): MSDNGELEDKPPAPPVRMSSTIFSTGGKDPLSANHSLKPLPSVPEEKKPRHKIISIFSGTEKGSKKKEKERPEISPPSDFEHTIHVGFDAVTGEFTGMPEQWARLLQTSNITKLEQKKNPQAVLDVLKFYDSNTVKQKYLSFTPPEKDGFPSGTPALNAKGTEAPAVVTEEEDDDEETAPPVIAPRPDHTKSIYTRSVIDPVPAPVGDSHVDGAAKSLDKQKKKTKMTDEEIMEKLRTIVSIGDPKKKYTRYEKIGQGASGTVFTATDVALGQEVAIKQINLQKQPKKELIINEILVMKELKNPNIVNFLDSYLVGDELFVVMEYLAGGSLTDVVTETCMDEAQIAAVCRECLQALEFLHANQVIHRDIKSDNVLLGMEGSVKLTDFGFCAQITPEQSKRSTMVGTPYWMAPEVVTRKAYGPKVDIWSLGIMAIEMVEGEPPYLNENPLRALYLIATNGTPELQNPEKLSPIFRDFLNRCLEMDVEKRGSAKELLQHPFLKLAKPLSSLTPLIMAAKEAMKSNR

The experiment deals with human p21 Activated Kinase 2 (PAK2), PAK2 (gene 5062) (UniProt Q13177). Kind of experiment: NVS_ENZ_hPAK2: NovaScreen (NVS) Enzymatic Assay for human p21 Activated Kinase 2 (PAK2). Here is the method:
NVS_ENZ_hPAK2 is a biochemical, single-readout assay that uses extracted gene-proteins in a cell-free assay. Measurements were taken 1 hour after chemical dosing in a 384-well plate.NVS_ENZ_hPAK2 is one of one assay component(s) measured or calculated from the NVS_ENZ_hPAK2 assay. It is designed to make measurements of enzyme activity, a form of enzyme reporter, as detected with fluorescence intensity signals by Fluorescence and electrophoretic mobility shift technology.Data from the assay component NVS_ENZ_hPAK2 was analyzed into 1 assay endpoint. This assay endpoint, NVS_ENZ_hPAK2, was analyzed in the positive analysis fitting direction relative to DMSO as the negative control and baseline of activity. Using a type of enzyme reporter, loss-of-signal activity can be used to understand changes in the enzymatic activity as they relate to the gene PAK2. Furthermore, this assay endpoint can be referred to as a primary readout, because this assay has produced multiple assay endpoints where this one serves a enzymatic activity function. To generalize the intended target to other relatable targets, this assay endpoint is annotated to the kinase intended target family, where the subfamily is serine/threonine kinase. […]
In the case of `CC(C)(c1ccc(O)cc1)c1ccc(O)cc1`, the result was inactive.
On to `COCCO`, for which the result was inactive.
